Luciferase inh: inhibitors of firefly (Photinus pyralis) luciferase; Potency, µM (series often up to 115 µM), most hits filed as inhibitors; purified P. pyralis luciferase, luminescence, biochemical; 76,000 tested, 2.5% active; note: nearly all actives have a fitted effect of over 65% in size
Target sequence (P08659 whole entry, looked up): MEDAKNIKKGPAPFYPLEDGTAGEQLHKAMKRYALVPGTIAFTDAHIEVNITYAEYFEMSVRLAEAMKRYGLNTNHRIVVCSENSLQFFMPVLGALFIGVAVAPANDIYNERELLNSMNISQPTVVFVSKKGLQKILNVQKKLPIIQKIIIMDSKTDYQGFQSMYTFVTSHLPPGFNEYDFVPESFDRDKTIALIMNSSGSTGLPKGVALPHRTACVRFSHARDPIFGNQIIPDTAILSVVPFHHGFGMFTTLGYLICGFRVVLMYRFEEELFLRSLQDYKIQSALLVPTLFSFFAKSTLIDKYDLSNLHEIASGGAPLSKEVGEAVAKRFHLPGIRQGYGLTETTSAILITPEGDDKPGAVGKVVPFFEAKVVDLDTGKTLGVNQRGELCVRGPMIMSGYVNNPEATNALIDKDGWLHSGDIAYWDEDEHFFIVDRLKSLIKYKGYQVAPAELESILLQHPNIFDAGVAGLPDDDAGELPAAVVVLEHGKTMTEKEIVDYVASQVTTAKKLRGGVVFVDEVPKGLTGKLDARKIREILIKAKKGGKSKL
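FLuc 10nM, D-luciferin 10uM, ATP 10uM, Mg acetate 10mM, Tris acetate pH 7.5, Tween/BSA; cpd qHTS; enzyme added last; CCD luminescence.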
NPR1 antag: antagonists of human natriuretic peptide receptor Npr1; AID 1347048; Potency, µM (highest dose often 46.3 µM), actives largely listed as inhibitors; 76,000 tested, 1.6% active; P16066; HEK293 hNpr1 GloSensor cGMP, ANP-stimulated luminescence; calls by dose curve; note: nearly all actives have a fitted effect of over 60% in size
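HEK293 cells stably expressing human Npr1 and cGMP GloSensor pGS-40F, loaded 2 h with 2% GloSensor reagent, given compound 30 min at room temperature. Luminescence read before and 20 min after 0.1 nM hNppA.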
HEK cytotox: kills HEK 293 cells; HEK 293 viability, ATP luminescence (CellTiter-Glo), 48-72 h; Potency, µM (highest dose often 115 µM), actives largely listed as inhibitors; 94,000 tested, 6.6% active; AID 1345083; note: nearly all actives have a fitted effect of over 60% in size
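Luminescence from cellular ATP, measured with CellTiter-Glo, indicates HEK 293 viability. Cells plated at 250 cells/well are treated with compound for 48 or 72 hr at 37 degree Celsius before reagent addition.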
3T3 cytotox: cytotoxic compounds in NIH 3T3 cells; NIH 3T3 viability, CellTiter-Glo ATP luminescence, 48-72 h; Potency, µM (doses to about 96.7 µM), most hits filed as inhibitors; 94,000 tested, 4.3% active; note: nearly all actives have a fitted effect of over 55% in size
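First NIH 3T3 cells are plated at 400 cells/well; next compound is pinned in; then plates incubate 48 or 72 hr at 37 °C; finally CellTiter-Glo is added and luminescence read after 10 min.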
Npr1 antag conf: confirmation of human Npr1 natriuretic peptide receptor antagonists; shares compounds with NPR1 antag; HEK293 hNpr1 cGMP GloSensor luminescence, ANP-stimulated; Potency, µM (series often up to 57.6 µM), hits mostly inhibitors; 1,400 tested, 76% active; AID 1347044; calls by dose curve; note: nearly all actives have a fitted effect of over 70% in size
NPR2 antag: antagonizes human Npr2, subtype selectivity check; 1,400 tested, 67% active; shares compounds with NPR1 antag; Potency, µM (highest dose often 57.6 µM), usual class: inhibitors; HEK293 hNpr2 GloSensor cGMP luminescence, CNP-stimulated; calls by dose curve; note: nearly all actives have a fitted effect of over 70% in size
FLuc counter: counter-screen for Npr1 antagonists: firefly luciferase inhibitors; shares compounds with NPR1 antag; purified FLuc enzyme, luminescence, Km substrate; Potency, µM (highest dose often 57.6 µM), usual class: inhibitors; 1,400 tested, 0.7% active; AID 1347047
GloSensor ctrl: reduces cGMP signal in GloSensor control cells; Potency, µM (series often up to 57.6 µM), most hits filed as inhibitors; AID 1347051; shares compounds with NPR1 antag; 1,400 tested, 69% active; HEK293 GloSensor cGMP, SNP-stimulated, luminescence; calls by dose curve; note: nearly all actives have a fitted effect of over 70% in size
Large screens that a line does not name were inactive (follow-up assays come after a bar, where shown). An excerpt weighted towards active compounds, which were near 11% of everything screened. Unless noted, calls come from the whole dose curve; as a rule, active = well fitted curve in the direction sought with a large enough effect; inconclusive = small, poorly fitted or top-dose-only effect, or another doubt; inactive = no such curve, though single readings can be large; an effect the other way counts as inactive or inconclusive.

COc1ccc(C(=O)N2CCC(C(=O)N3CCC(c4nc5ncccc5[nH]4)C3)CC2)cc1 (stereo unspecified)	none (no result: Luciferase inh, NPR1 antag)
CCN1c2cc(C(=O)Nc3ccc(C)cc3)ccc2C(=O)N2CCCC21 (stereo unspecified)	none
Cc1ccc(OCC(=O)N2CCCC(c3nn(C)c(=O)n3C(C)C)C2)cc1 (stereo unspecified)	NPR1 antag 14µM, HEK cytotox inconclusive | Npr1 antag conf 24µM | NPR2 antag inconclusive | FLuc counter inactive | GloSensor ctrl 24µM
CC(C)(O)CN1CCC(=O)N(Cc2ccccc2)CCc2ccccc21	HEK cytotox inconclusive (no result: Luciferase inh, NPR1 antag)
COc1cccc(NC(=O)Cc2c[nH]c3ncc(-c4cccnc4OC)cc23)c1	NPR1 antag inconclusive, HEK cytotox 50µM, 3T3 cytotox 28µM | Npr1 antag conf 40µM | NPR2 antag inconclusive | FLuc counter inactive | GloSensor ctrl inconclusive
Cc1ccc(NC(=O)C2CCN(c3cc(C(F)(F)F)ncn3)CC2)cc1F	NPR1 antag 5.01µM, HEK cytotox inconclusive, 3T3 cytotox inconclusive | Npr1 antag conf 6.85µM | NPR2 antag 10.9µM | FLuc counter inactive | GloSensor ctrl 6.11µM
O=C1c2c(nc(COc3ccc4c(c3)OCO4)n2Cc2ccccc2)NCCN1Cc1ccccc1F	NPR1 antag inconclusive, HEK cytotox 35µM, 3T3 cytotox inconclusive | Npr1 antag conf 24µM | NPR2 antag inconclusive | FLuc counter inactive | GloSensor ctrl inconclusive
O=C(c1ccncc1)N1C2CCC1CN(c1ccc(C(F)(F)F)cc1)C2	HEK cytotox inconclusive, 3T3 cytotox inconclusive (no result: Luciferase inh, NPR1 antag) | Npr1 antag conf 24.3µM | NPR2 antag 21.7µM | FLuc counter inactive | GloSensor ctrl 21.7µM
O=C(NC1CCN(Cc2ccccc2)CC1)c1cc2n(n1)CC(c1ccc3c(c1)OCO3)OC2 (stereo unspecified)	NPR1 antag 13µM, HEK cytotox inconclusive, 3T3 cytotox inconclusive | Npr1 antag conf 22µM | NPR2 antag 22µM | FLuc counter inactive | GloSensor ctrl 17µM
NC(=O)Cc1c[nH]c2ncc(-c3ccccc3F)cc12	3T3 cytotox inconclusive
O=C(Nc1cccc(Br)c1)C1CCN(c2cc(C(F)(F)F)ncn2)CC1	NPR1 antag 11.2µM, HEK cytotox 44.7µM, 3T3 cytotox inconclusive | Npr1 antag conf 21.7µM | NPR2 antag 21.7µM | FLuc counter inactive | GloSensor ctrl 24.3µM
O=C1CCN(Cc2ccc(C(F)(F)F)cc2)CCCC(c2nc(-c3cccnc3)no2)CCN1 (stereo unspecified)	NPR1 antag 8.9µM, HEK cytotox 45µM, 3T3 cytotox inconclusive | Npr1 antag conf 17µM | NPR2 antag 17µM | FLuc counter inactive | GloSensor ctrl 15µM
O=S(=O)(N[C@H]1CO[C@H]2[C@@H]1OC[C@@H]2Nc1nccc(-c2ccc3c(c2)OCO3)n1)c1ccc2ccccc2c1	NPR1 antag 13µM, HEK cytotox inconclusive | Npr1 antag conf 24µM | NPR2 antag inconclusive | FLuc counter inactive | GloSensor ctrl inconclusive
CC(Oc1ccccc1)C(=O)N1CCC(n2cc(-c3nc(-c4ccccc4)no3)nn2)CC1 (stereo unspecified)	NPR1 antag 18µM, HEK cytotox 20µM, 3T3 cytotox inconclusive | Npr1 antag conf 24µM | NPR2 antag 22µM | FLuc counter inactive | GloSensor ctrl 24µM
Cc1ccc(C2NC(=O)N(CC(=O)Nc3c(C)cccc3Cl)C3=C2C(=O)OC3)cc1 (stereo unspecified)	none
COc1ccc(CN2C[C@@H]3C(=O)N(Cc4ccc5c(c4)OCO5)C(=O)[C@@H]3C2)cc1OC	NPR1 antag 14µM, HEK cytotox inconclusive | Npr1 antag conf 17µM | NPR2 antag 19µM | FLuc counter inactive | GloSensor ctrl 12µM
O=C1NCc2ccccc2CC12CCCN2Cc1cnc2ccccc2c1 (stereo unspecified)	HEK cytotox inconclusive (no result: Luciferase inh, NPR1 antag)
O=C(c1cccnc1)N1CCCC2(CNc3ncccc3[S+](=O)([O-])N2)C1 (stereo unspecified)	3T3 cytotox inconclusive (no result: Luciferase inh, NPR1 antag)
Cc1ccc(OCCC2CCN(C(=O)c3ccoc3)C2)cc1 (stereo unspecified)	HEK cytotox inconclusive, 3T3 cytotox inconclusive
O=C(CCC1CCCC1)N1CCC(Cc2nc(C3CCOCC3)no2)CC1	NPR1 antag 10µM, HEK cytotox inconclusive, 3T3 cytotox inconclusive | Npr1 antag conf 12µM | NPR2 antag 17µM | FLuc counter inactive | GloSensor ctrl 12µM
CC(C)n1cc(C(=O)NCc2cccnc2Oc2ccc(F)cc2F)cn1	HEK cytotox inconclusive, 3T3 cytotox inconclusive
CCOC(=O)C1CCCN(C(=O)c2nc3sccn3c2-c2cccc(C#N)c2)C1 (stereo unspecified)	HEK cytotox inconclusive (no result: Luciferase inh, NPR1 antag)
CCOc1ccc(C(=O)N2CCN(c3cc(-c4ccc(Cl)cc4)[nH]n3)CC2)cc1	NPR1 antag 13µM, HEK cytotox inconclusive, 3T3 cytotox inconclusive | Npr1 antag conf 22µM | NPR2 antag 19µM | FLuc counter inactive | GloSensor ctrl 15µM
COCCNC(=O)c1ccc(-c2ccc(OC)nn2)cc1	HEK cytotox inconclusive (no result: Luciferase inh, NPR1 antag)
CC(C)N1CCN(C(=O)CN2C(=O)C(Oc3ccc(F)cc3)C23CCCCC3)CC1 (stereo unspecified)	none (no result: Luciferase inh, NPR1 antag)
O=C1COCC2(CN1)CN(c1ccc(Oc3ccccc3)cc1)C2	NPR1 antag 7.1µM, HEK cytotox inconclusive, 3T3 cytotox inconclusive | Npr1 antag conf 11µM | NPR2 antag 9.9µM | FLuc counter inactive | GloSensor ctrl 9.9µM
CC(C)(Oc1nn(Cc2cccc(Cl)c2)c2ccccc12)C(=O)NCC[S+](C)(=O)[O-]	NPR1 antag inconclusive, HEK cytotox inconclusive, 3T3 cytotox inconclusive
CC(=O)N1CCN(C(=O)C2CCCN(Cc3cccc(-c4ccc(F)cc4F)c3)C2)CC1 (stereo unspecified)	HEK cytotox inconclusive (no result: Luciferase inh, NPR1 antag)
CCOc1ccc(C(=O)N2CCC(Cc3nc(-c4ccc(F)cc4)no3)CC2)cc1OCC	NPR1 antag 4µM, HEK cytotox inconclusive, 3T3 cytotox 40µM | Npr1 antag conf 3.9µM | NPR2 antag 6.1µM | FLuc counter inactive | GloSensor ctrl 4.8µM
